In PubChem BioAssay (NCATS) one finds Potency and outcome data, which are given here for 18 compounds.

Several values for one entry are separate records, joined by “and”; a condition that tells them apart may be missing. Equal values may be shown once. Results filed as inconclusive are left out. Activity calls are given as the source filed them. The call rests on the fitted dose curve; in most records, active means well fitted curve in the direction sought with a large enough effect; inconclusive means small, poorly fitted or top-dose-only effect, or another doubt; inactive means no such curve, though single readings can be large; an effect the other way counts as inactive or inconclusive.

The target of experiment [1] is ATP-dependent 6-phosphofructokinase (Trypanosoma brucei brucei) (UniProt O15648). Briefly: qHTS Validation Assay to Find Inhibitors of T. brucei phosphofructokinase (AID 485368). In a few lines: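 Steps: substrate mix (0.5 mM F6P, 0.1 mM ATP, MgCl2, TEA pH 8.0); compound; 1.25 nM T. brucei PFK; 45 min RT; ATP depletion 10 min; ADP-to-ATP detection 10 min; luminescence read; curve fitting and classification.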
ATP-dependent 6-phosphofructokinase (Trypanosoma brucei brucei), sequence (O15648 whole entry, looked up): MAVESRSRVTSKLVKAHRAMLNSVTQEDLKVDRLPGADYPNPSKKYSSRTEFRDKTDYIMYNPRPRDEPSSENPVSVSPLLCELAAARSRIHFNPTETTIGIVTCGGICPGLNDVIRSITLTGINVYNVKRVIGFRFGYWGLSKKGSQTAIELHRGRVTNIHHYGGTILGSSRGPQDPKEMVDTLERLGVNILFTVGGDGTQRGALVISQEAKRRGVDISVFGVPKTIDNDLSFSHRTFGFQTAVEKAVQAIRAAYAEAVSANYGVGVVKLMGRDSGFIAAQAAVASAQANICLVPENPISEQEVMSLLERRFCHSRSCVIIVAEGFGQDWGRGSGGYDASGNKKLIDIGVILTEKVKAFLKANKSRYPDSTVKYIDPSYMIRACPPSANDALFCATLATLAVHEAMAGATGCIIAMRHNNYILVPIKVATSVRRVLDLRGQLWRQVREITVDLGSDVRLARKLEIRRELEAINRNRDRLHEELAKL

Experiment [2] in a line: Quantitative high throughput screen for delayed death inhibitors of the malarial parasite plastid, 48 hour incubation (AID 488752). Further: nearly all actives have a fitted effect of over 65% in size. Summed up:
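One parasite generation (48 h, 37 C, 5% CO2) of luciferase-reporter P. falciparum in erythrocytes is run with test compound; decreased luminescence indicates inhibited growth.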

Experiment [3] has as its target Thioredoxin reductase 1, cytoplasmic (Rattus norvegicus) (UniProt O89049). Put plainly: qHTS Assay for Substrates of Mammalian Selenoprotein Thioredoxin Reductase 1 (TrxR1) (AID 488772).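 Further: NADPH fluorescence in the first read after selenite addition and not the 8 min delta; series mostly up to about 57 µM; a drop in NADPH fluorescence below the no-compound background marks a TrxR1 substrate.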 In a few lines: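 Quantitative HTS in Tris-HCl buffer at pH 7.5 with EDTA and Tween-20, using rat TrxR1, 400 uM NADPH and 400 uM selenite (final). A fall in initial NADPH fluorescence relative to background marked substrate behaviour.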

The target is the same in experiment [4]. Briefly: qHTS Assay for Inhibitors of Mammalian Selenoprotein Thioredoxin Reductase 1 (TrxR1) (AID 488773). Further: nearly all actives have a fitted effect of over 40% in size. Further: potency means the concentration at half of the fitted maximal effect. The following applies: Potency: inhibition. In a few lines:
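Steps: enzyme (90 nM) plus NADPH (400 uM final), 5 min at ~22 deg C; compound added, 15 min; selenite (400 uM final) added; fluorescence followed for 8 min. Concentration-response curves derived from the normalized delta values.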

The target of experiment [5] is Flap endonuclease 1 (Homo sapiens) (UniProt P39748). Briefly: qHTS Validation Assay for the Inhibitors of Human Flap endonuclease 1 (FEN1) (AID 488816). Further: potency means the concentration at half of the fitted maximal effect. In a few lines:
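Human FEN1 (10 nM) preincubated 15 min at room temperature with compounds, then flap DNA substrate added at 50 nM final. Fluorescence read at 0 and 15 min; concentration-response fitted with four-parameter Hill equation.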

Experiment [6] addresses Chromobox protein homolog 1 (Homo sapiens) (UniProt P83916). Briefly: qHTS Validation Assay for Inhibitors of HP1-beta Chromodomain Interactions with Methylated Histone Tails (AID 488953). Further: nearly all actives have a fitted effect of over 50% in size. Further: potency means the concentration at half of the fitted maximal effect. Summed up: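 Measured as loss of AlphaScreen luminescence from streptavidin donor and nickel acceptor beads (10 ug/mL final) bridging HP1-beta and biotin-H3(1-18)K9me3, each 50 nM. Compounds met the preassembled complex for 30 min at RT.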

Experiment [7] has as its target Methanococcus maripaludis chaperonin (MmCpn) (UniProt Q6LX38). Put plainly: High-Throughput Screening for Modulators of Cytosolic Chaperonin Activity: MmCpn Primary Screen (AID 488978).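 Further: 50 nM MmCpn enzyme hydrolysing 30 µM ATP at 37 °C.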 Summed up: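 MmCpn at 50 nM final was preincubated 5 min at RT with compound. ATP was then added at 30 uM final for 10 min at 37 C. ADP formed was detected by Transcreener HTRF (665/590 nm).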

Experiment [8] deals with Transient receptor potential cation channel subfamily V member 1 (Homo sapiens) (UniProt Q8NER1). Briefly: HTS Assay for Compounds that Act as Enhancers of the Vanilloid Receptor 1 (AID 488979). Summed up:
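TRPV1 cells loaded with Fluo-8 calcium dye; compound added and Ca2+ signal (ex 480/em 520 nm) followed 3 min, then capsaicin at EC20 added and read 2 more min to detect enhancement.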

Experiment [9] deals with M-phase phosphoprotein 8 (Homo sapiens) (UniProt Q99549). Briefly: qHTS Validation Assay for Inhibitors for MPP8 Chromodomain Interactions with Methylated Histone Tails (AID 488949). Further: nearly all actives have a fitted effect of over 55% in size. Further: potency means the concentration at half of the fitted maximal effect. In a few lines:
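MPP8 (50 nM) was pre-bound to 50 nM biotinylated H3(1-18)K9me3 peptide in PBS pH 7.4 with 0.01% Tween-20. Compounds were then added for 30 min at room temperature, and complex disruption was read by AlphaScreen with streptavidin donor and nickel-chelate acceptor beads.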

A short description of experiment [10]: Quantitative high throughput screen for delayed death inhibitors of the malarial parasite plastid, 96 hour incubation (AID 488745).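 Further: luciferase-expressing P. falciparum in erythrocytes at 2% hematocrit and 0.1% parasitemia; series mostly up to about 29 µM; nearly all actives have a fitted effect of over 70% in size.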 Summed up:
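Growth of reporter-bearing P. falciparum in red cells is measured after 96 h with compound, covering two erythrocytic cycles. Luminescence from the integrated luciferase serves as the growth signal.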

Thioredoxin reductase 1, cytoplasmic (Rattus norvegicus), sequence (O89049 whole entry, looked up): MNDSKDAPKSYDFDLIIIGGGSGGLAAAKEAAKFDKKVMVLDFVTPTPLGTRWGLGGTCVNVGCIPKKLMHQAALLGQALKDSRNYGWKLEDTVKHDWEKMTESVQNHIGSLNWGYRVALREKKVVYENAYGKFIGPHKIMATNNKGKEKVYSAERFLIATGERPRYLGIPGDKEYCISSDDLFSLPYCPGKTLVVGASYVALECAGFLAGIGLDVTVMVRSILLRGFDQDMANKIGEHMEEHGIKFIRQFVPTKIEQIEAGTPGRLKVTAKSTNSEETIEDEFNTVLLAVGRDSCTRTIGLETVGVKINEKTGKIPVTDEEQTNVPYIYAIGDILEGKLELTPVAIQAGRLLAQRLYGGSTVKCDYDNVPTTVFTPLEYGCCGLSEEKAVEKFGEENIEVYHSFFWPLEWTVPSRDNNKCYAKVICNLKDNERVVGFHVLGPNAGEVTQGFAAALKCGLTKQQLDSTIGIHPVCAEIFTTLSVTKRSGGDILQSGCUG
Transient receptor potential cation channel subfamily V member 1 (Homo sapiens), sequence (Q8NER1 whole entry, looked up): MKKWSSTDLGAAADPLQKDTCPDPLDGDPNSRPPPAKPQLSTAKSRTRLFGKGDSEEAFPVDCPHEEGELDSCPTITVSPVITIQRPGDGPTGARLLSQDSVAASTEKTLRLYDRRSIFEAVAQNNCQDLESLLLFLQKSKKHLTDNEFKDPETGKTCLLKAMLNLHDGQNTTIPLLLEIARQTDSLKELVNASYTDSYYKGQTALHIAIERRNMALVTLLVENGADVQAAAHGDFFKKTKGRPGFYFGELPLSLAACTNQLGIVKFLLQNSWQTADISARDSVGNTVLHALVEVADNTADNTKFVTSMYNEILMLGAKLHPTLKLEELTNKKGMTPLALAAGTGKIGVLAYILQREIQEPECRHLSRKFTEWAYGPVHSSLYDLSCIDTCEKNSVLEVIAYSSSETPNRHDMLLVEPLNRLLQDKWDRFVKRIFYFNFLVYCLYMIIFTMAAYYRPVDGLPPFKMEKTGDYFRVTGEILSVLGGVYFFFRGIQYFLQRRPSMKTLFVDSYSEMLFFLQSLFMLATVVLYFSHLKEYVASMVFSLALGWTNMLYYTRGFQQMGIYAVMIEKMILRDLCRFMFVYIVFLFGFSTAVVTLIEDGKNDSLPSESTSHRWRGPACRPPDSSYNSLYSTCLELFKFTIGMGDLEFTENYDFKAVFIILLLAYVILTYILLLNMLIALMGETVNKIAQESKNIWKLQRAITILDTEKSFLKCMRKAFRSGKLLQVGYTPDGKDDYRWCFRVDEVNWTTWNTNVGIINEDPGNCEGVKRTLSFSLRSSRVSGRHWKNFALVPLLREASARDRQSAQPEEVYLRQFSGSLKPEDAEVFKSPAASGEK
Flap endonuclease 1 (Homo sapiens), sequence (P39748 whole entry, looked up): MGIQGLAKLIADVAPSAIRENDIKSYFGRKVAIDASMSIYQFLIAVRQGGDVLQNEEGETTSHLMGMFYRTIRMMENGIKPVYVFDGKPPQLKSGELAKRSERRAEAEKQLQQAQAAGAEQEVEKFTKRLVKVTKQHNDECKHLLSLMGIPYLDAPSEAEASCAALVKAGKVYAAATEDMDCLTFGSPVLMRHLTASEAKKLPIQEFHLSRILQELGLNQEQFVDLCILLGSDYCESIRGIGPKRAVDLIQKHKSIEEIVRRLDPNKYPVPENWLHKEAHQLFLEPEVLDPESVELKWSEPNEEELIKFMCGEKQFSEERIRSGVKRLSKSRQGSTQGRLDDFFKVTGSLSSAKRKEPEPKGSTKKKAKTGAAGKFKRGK
M-phase phosphoprotein 8 (Homo sapiens), sequence (Q99549 whole entry, looked up): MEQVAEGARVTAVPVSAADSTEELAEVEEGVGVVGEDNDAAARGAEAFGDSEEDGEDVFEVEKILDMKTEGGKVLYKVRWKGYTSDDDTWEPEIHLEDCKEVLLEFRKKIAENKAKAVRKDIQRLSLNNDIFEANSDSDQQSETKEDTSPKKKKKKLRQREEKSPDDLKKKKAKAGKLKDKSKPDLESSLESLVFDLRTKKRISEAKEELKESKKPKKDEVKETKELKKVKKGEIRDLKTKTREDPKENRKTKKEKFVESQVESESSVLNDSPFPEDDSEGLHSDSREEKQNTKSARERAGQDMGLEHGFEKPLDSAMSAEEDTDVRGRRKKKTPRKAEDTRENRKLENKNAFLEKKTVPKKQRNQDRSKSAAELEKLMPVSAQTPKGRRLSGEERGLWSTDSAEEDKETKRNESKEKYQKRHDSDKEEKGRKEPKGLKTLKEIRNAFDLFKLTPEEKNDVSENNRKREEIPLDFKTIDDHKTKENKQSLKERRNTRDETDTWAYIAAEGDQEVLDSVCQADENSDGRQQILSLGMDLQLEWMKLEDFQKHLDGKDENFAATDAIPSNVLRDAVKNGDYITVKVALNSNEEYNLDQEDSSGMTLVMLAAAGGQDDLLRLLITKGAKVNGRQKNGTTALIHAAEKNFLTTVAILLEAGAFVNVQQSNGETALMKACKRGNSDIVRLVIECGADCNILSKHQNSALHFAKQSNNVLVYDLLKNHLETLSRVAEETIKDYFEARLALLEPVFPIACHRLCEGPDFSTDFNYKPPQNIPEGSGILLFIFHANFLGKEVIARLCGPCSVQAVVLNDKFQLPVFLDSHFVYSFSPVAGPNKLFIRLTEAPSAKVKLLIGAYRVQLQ
Chromobox protein homolog 1 (Homo sapiens), sequence (P83916 whole entry, looked up): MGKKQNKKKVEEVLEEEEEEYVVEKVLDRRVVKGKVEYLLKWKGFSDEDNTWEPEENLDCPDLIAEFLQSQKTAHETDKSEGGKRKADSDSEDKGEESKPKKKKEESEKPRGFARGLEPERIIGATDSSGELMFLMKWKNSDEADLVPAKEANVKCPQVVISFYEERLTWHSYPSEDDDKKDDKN
Methanococcus maripaludis chaperonin (MmCpn), sequence (Q6LX38 1-543): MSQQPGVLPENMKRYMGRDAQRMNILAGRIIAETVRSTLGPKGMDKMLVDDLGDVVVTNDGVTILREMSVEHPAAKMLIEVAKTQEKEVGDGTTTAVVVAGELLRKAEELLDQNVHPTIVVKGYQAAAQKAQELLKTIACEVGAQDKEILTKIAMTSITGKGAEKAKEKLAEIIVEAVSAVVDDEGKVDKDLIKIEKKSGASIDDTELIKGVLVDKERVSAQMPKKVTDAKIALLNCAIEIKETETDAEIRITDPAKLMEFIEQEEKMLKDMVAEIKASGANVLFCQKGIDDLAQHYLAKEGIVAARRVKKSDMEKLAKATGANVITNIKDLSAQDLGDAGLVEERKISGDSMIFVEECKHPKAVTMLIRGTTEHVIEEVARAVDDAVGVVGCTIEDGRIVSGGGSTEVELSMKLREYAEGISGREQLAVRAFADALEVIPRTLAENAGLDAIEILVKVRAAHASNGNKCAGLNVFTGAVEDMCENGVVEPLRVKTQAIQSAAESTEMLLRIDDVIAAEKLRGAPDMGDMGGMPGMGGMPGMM

In the case of `C[C@@H](NCCc1ccc(O)cc1)[C@@H](O)c1ccc(O)cc1`, the Potency entry in experiment [1], in experiment [2], in experiment [4], in [5] and in experiment [6] was “inactive” in each case. The compound was classed as inactive in [3], in experiment [7] and in experiment [8].

Regarding `Nn1nnc2ccccc21`, the Potency result in experiment [1], in experiment [2], in experiment [4], in experiment [5], in [9] and in [6] was “inactive” each time. In addition, the result in experiment [3], in experiment [7] and in experiment [8] was inactive.

As for `CCN(c1nc(N)c(C(=O)N=C(N)N)nc1Cl)C(C)C`, the Potency result in experiment [1], in [2], in [4], in [5] and in experiment [9] was “inactive” in each case. In addition, the call in experiment [3], in [7] and in experiment [8] was inactive.

For the compound `C=CCNc1ncnc2ccc(Br)cc12`, the Potency entry in experiment [1], in [4], in experiment [5], in experiment [9] and in experiment [6] was “inactive” each time. Also, the compound was classed as inactive in [3] and in [7].

Regarding `CC(C)C[C@H](NC(=O)[C@H](O)[C@H](N)Cc1ccccc1)C(=O)O`, the Potency entry in experiment [1], in experiment [2], in experiment [4], in experiment [5], in experiment [9] and in [6] was “inactive” throughout. The compound was called inactive in experiment [3], in experiment [7] and in experiment [8].

With `CCCCOc1cc(CC2CNC(=O)N2)ccc1OC` (centres undefined), the Potency result in [1], in experiment [2], in experiment [4], in experiment [5], in experiment [9] and in experiment [6] was “inactive” in each case. In addition, the compound was called inactive in experiment [3], in experiment [7] and in [8].

As for `OC[C@H]1NC[C@@H](O)[C@@H]1O`, the Potency result in experiment [1], in [2], in experiment [4], in experiment [5], in experiment [9] and in experiment [6] was “inactive” each time. The outcome in experiment [3], in [7] and in experiment [8] was inactive.

In the case of `Cn1c(=O)c2[nH]c(-c3ccc(S(=O)(=O)O)cc3)nc2n(C)c1=O`, the Potency result in experiment [1], in [2], in experiment [4], in [5], in [9] and in experiment [6] was “inactive” in each case. Moreover, the call in experiment [3], in [7] and in experiment [8] was inactive.

In the case of `O=c1onc2n1-c1cc(Br)ccc1OC2`, the Potency entry in [1], in experiment [2], in experiment [4] and in [5] was “inactive” each time. The call in [3], in [7] and in experiment [8] was inactive.

On to `CN1CCc2cc(Cl)c(O)cc2[C@@H](c2ccccc2)C1`, for which the Potency result in experiment [1], in experiment [4], in [5], in experiment [9] and in [6] was “inactive” each time. The result in experiment [3] and in [7] was inactive.

Turning to `COc1ccc(CCN(C)CCc2ccc(OC)c(OC)c2)cc1OC`, the Potency entry in [1], in experiment [2], in experiment [4], in experiment [5], in experiment [9] and in [6] was “inactive” throughout. For the same compound, the result in [7] and in [8] was inactive.

As to `Nc1ncnc2c1nc(Br)n2C1OC2COP(=O)(O)O[C@@H]2C1O` (some centres undefined), the Potency entry in experiment [1], in experiment [4], in [5], in experiment [9] and in experiment [6] was “inactive” throughout. For the same compound, the result in experiment [3] and in experiment [7] was inactive.

Take `Nc1ncnc2c1ncn2C1CCCO1` (centres undefined): the Potency entry in [10], in [2], in experiment [4], in experiment [5] and in [9] was “inactive” throughout. The compound was called inactive in experiment [3], in [7] and in [8]. In addition, in experiment [6], the Potency is 6 nM (active).

For the compound `CN(C)CCCc1cc(C(=O)Nc2ccc(-c3ccncc3)cc2)ccc1O`, the Potency result in experiment [1], in experiment [4], in experiment [5] and in [9] was “inactive” each time. Besides, the result in experiment [3] and in [7] was inactive.

Take `COc1ccccc1N1CCN(CCN(C(=O)c2ccc(F)cc2)c2ccccn2)CC1`: the Potency result in experiment [1], in [4] and in experiment [5] was “inactive” each time. In addition, the outcome in experiment [3], in [7] and in experiment [8] was inactive.

Take `CC(N)(Cc1ccc(O)c(O)c1)C(=O)O` (centres undefined): the Potency entry in experiment [10] and in [2] was “inactive” throughout. Also, the outcome in experiment [3], in [7] and in experiment [8] was inactive. Moreover, the Potency in [4] was 2990 nM (active); in [5], 2380 nM (active); in experiment [9], 79.4 µM (active) and 2.38 µM (active); in experiment [6] it was 5320 nM (active).

In the case of `N[C@H](C(=O)O)[C@H](Cc1ccccc1)C(=O)O`, the Potency entry in experiment [1], in experiment [5], in experiment [9] and in experiment [6] was “inactive” in each case. Further, the result in experiment [3] and in experiment [7] was inactive.

`CNC(=O)c1cc2c(cn1)[nH]c1ccccc12`: the Potency result in [1], in [4], in [5] and in experiment [9] was “inactive” in each case. Moreover, the call in experiment [7] and in experiment [8] was inactive.
